The results in this text go back to ChEMBL document CHEMBL3988442, “University of Dundee, Small-Polar-MMV Screening Library” (2021).

This assay deals with T1, Methionyl-tRNA synthetase, putative (Leishmania donovani (strain BPK282A1)) (UniProt E9BF75).
T1 sequence (whole entry): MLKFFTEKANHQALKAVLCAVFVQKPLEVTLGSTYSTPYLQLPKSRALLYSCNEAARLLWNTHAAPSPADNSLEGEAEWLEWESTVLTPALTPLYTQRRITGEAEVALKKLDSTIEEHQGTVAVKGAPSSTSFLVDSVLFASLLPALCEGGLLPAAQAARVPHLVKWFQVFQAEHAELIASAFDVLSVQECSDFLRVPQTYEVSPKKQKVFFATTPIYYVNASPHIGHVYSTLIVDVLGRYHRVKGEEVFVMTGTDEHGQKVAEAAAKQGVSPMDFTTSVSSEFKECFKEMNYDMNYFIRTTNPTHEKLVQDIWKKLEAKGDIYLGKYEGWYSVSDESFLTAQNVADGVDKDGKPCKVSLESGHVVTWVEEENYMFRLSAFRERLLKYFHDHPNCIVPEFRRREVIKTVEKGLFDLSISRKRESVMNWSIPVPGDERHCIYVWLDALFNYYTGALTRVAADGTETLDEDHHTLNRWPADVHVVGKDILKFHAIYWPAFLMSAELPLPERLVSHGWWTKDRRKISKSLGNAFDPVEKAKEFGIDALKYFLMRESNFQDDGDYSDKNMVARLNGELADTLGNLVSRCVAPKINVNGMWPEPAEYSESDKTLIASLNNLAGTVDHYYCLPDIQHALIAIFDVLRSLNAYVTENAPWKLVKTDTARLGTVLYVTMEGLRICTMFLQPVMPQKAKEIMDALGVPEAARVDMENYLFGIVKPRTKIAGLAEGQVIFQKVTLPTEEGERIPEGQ
Description: Leishmania donovani Methionine tRNA synthetase (LdMetRS):v7. Dose response assay. The format is functional. More on the design: conc 80 nM, time 150 minutes.

`O=S(=O)(NCCO)c1cccnc1Nc1cccc(C(F)(F)F)c1` gave a PXC50 (MAX_EFFECT 4.933586338) of less than 4, a PXC50 (MAX_EFFECT 12.19008264) of less than 4 and a PXC50 (MAX_EFFECT 16.29955947) of less than 4.

As for `OCCNc1nccc(Nc2cccc(F)c2)n1`, the PXC50 reads like this: (MAX_EFFECT 6.168224299) less than 4; (MAX_EFFECT 6.404958678) less than 4; (MAX_EFFECT 9.691629956) less than 4.

`CCc1cccc(Nc2nc(NCCO)c3cnn(C)c3n2)c1` showed a PXC50 (MAX_EFFECT 6.404958678) of less than 4, a PXC50 (MAX_EFFECT 25.11013216) of less than 4 and a PXC50 (MAX_EFFECT 42.00385356) of less than 4.

Consider `OCCCNc1nccc(Nc2cccc(C(F)(F)F)c2)n1`, for which the PXC50 runs as follows: (MAX_EFFECT 6.834532374) less than 4; (MAX_EFFECT 6.86695279) less than 4; (MAX_EFFECT 9.976247031) less than 4.

Compound `NC(=O)c1cccnc1Nc1cccc(C(F)(F)F)c1` registered a PXC50 (MAX_EFFECT 7.210626186) of less than 4, a PXC50 (MAX_EFFECT 13.42975207) of less than 4 and a PXC50 (MAX_EFFECT 16.74008811) of less than 4.

On to `Cn1ncc2c(NCCO)nc(NCc3cccc(F)c3)nc21`, for which the PXC50 runs as follows: (MAX_EFFECT 8.142493639) less than 4; (MAX_EFFECT 8.301886792) less than 4; (MAX_EFFECT 9.649122807) less than 4.

On to `CN(c1cccc(F)c1)c1nc(NCCO)c2cnn(C)c2n1`, for which the PXC50 was less than 4 (MAX_EFFECT 8.142493639), less than 4 (MAX_EFFECT 9.649122807) and less than 4 (MAX_EFFECT 12.83018868).

As for `COc1cc(Nc2nc(NCCO)c3cnn(C)c3n2)cc(C(F)(F)F)c1`, the PXC50 was less than 4 (MAX_EFFECT 10.13215859), less than 4 (MAX_EFFECT 10.95041322) and less than 4 (MAX_EFFECT 12.18568665).

On to `Cc1cc(Nc2nc(NCCO)c3cnn(C)c3n2)cc(C(F)(F)F)c1`, for which the PXC50 was less than 4 (MAX_EFFECT 17.18061674), less than 4 (MAX_EFFECT 18.76208897) and less than 4 (MAX_EFFECT 22.9338843).

Turning to `CCc1cccc(Nc2nc(NCCO)c3sccc3n2)c1`, the PXC50 was less than 4 (MAX_EFFECT 17.21470019), less than 4 (MAX_EFFECT 27.31277533) and less than 4 (MAX_EFFECT 37.39669421).

On to `NS(=O)(=O)c1cc(Cl)cc(Cl)c1`, for which the PXC50 is less than 3 (MAX_EFFECT 24.26470588), less than 3 (MAX_EFFECT 31.80778032) and less than 2.7 (MAX_EFFECT 47.99235182).

Turning to `NC1CCN(C2CCN(c3ccc(-c4ccco4)cc3)CC2)CC1`, the PXC50 (MAX_EFFECT 34.50087566) is less than 4, the PXC50 (MAX_EFFECT 44.89795918) is less than 4 and the PXC50 (MAX_EFFECT 51.44927536) was less than 4.

For the compound `COc1cccc(-c2noc3c2CN(c2ncnc4c2CCC4)CC3)c1`, the PXC50 was less than 4 (MAX_EFFECT 38.4057971), less than 4 (MAX_EFFECT 40.13605442) and less than 4 (MAX_EFFECT 45.70928196).

In the case of `Cc1ccc(CSc2nc(N)cc(NCC(=O)N3CCNCC3)n2)cc1`, the PXC50 reads like this: (BOTTOM -2.199449509, HILLSLOPE 1.075485519, MAX_EFFECT 68.11594203, TOP 100.0) 4.29; (BOTTOM -2.347869122, HILLSLOPE 1.011463002, MAX_EFFECT 66.66666667, TOP 100.0) 4.27; (BOTTOM -6.039839519, HILLSLOPE 1.064095709, MAX_EFFECT 59.36952715, TOP 57.65563111) 4.81.

As to `NS(=O)(=O)c1cccc(Nc2ncccc2S(N)(=O)=O)c1`, the PXC50 by setting is: (MAX_EFFECT 9.108159393) less than 4; (MAX_EFFECT 16.73553719) less than 4; (MAX_EFFECT 21.14537445) less than 4.

For `NC(=O)c1cc(Nc2ncccc2S(N)(=O)=O)cc(C(F)(F)F)c1`, the PXC50 was less than 4 (MAX_EFFECT 8.583690987), less than 4 (MAX_EFFECT 8.863198459) and less than 4 (MAX_EFFECT 9.501187648).

On to `NS(=O)(=O)c1cccnc1Nc1cccc(C(F)(F)F)c1`, for which the PXC50 is less than 4 (MAX_EFFECT 8.810572687), less than 4 (MAX_EFFECT 8.888888889) and less than 4 (MAX_EFFECT 15.90909091).

For `OCCCNc1nccc(Nc2cccc(F)c2)n1`, the PXC50 reads like this: (MAX_EFFECT 2.056074766) less than 4; (MAX_EFFECT 11.40142518) less than 4; (MAX_EFFECT 18.45493562) less than 4.
